About 13,000 (27%) of roughly 48,000 compounds showed an effect of 50% or more. The list shows a part of the results.

This experiment relates to Wolbachia pipientis. Put plainly: Anti-Wolbachia Cell-Based Screen. Type of experiment: functional. More on the design: scale not given: in the data most compounds retested in dose-response had high values. The following applies: 5 µM.
Turning to `CCn1ncnc1C(C)NC(=O)C1CCN(C2CCCCC2)CC1` (stereo unspecified), the “Percent Effect” value was -9.983%.

`COc1c(CNCCNC(=O)Cc2ccc(F)cc2)c(C)nn1C`: the “Percent Effect” value is -0.8821%. For `CC(=O)N1CCOCC(Cc2ccc3c(ccn3C)c2)C1` (stereo unspecified), the “Percent Effect” value was found to be 138.8%. In the case of `CC(C)N(CCS(C)(=O)=O)Cc1csc(Cc2ccc(Cl)cc2)n1`, the “Percent Effect” value is reported as -7.743%.

Regarding `Cc1nc(NC2CCOCC2)cc(C2CCN2S(C)(=O)=O)n1` (stereo unspecified), the “Percent Effect” value is recorded as 120.8%.

With `CCc1ncc(C(=O)NC(C)(C)C(=O)OC)s1`, the “Percent Effect” value is -4.518%. `Cc1ccc(C(=O)N2C[C@H]3CCCC(OCc4cccnc4)[C@H]3C2)cn1.O=C(O)C(F)(F)F.O=C(O)C(F)(F)F` (stereo partly specified): the “Percent Effect” value is -3.164%. Then `c1cnc(N2CCCC(c3n[nH]c4ncccc34)C2)nc1` (stereo unspecified), with 152.2%; and `Cc1ccccc1C(=O)N1C[C@@H]2CCN(c3cccnc3)C[C@@H]2C1.O=C(O)C(F)(F)F`, with 9.875%; and `Cc1csc(CN(C)C(=O)c2cccc(CCC(C)(C)O)c2)n1`, with -10.56%. For the molecule `CCCc1nc(C)c(CNc2nc(C)nc3oc(C)nc23)s1`, the “Percent Effect” value is on record as 10.41%. For the molecule `CNC(=O)c1cc(C)n(-c2ccccc2)n1`, the “Percent Effect” value amounted to 92.62%. Then `COc1cccc(CN(C(=O)Nc2nncs2)C2CCC(O)CC2)c1` (stereo unspecified), with 4.875%. `FC(F)(F)c1cccc(C2(CNCc3cc[nH]c3)CCOCC2)c1`: the “Percent Effect” value was 2.692%. Then `O=C(O)c1ccc(CCNC(=O)C2(O)Cc3ccccc3C2)cc1`, with 0.991%; and `O=C(Cn1cccnc1=O)NC(Cc1ccsc1)c1cccnc1` (stereo unspecified), with 105%. Then `O=C1CC(c2ccc(C(=O)O)cc2)c2ncn(-c3ccccc3Cl)c2N1` (stereo unspecified), with 2.095%; and `O=c1[nH]c(-c2ccc(F)c(F)c2)nc2c1CCNC2`, with -21.65%; and `Cc1ccnc(NS(=O)(=O)c2cc(C(N)=O)n(C)c2)c1`, with 8.268%. Then `COc1ccc(F)c(CN2CCCC(O)(CNCc3ccoc3)C2=O)c1` (stereo unspecified), with 4.177%; and `Cc1nnc(N2C[C@H](C(=O)NCc3ccco3)[C@@H]3CCO[C@@H]3C2)s1`, with 0.8381%; and `Cc1nc2c(NC(CC(C)(C)C)c3cccnc3)ncnc2o1` (stereo unspecified), with -3.479%. Turning to `O=S(=O)(C1CC1)N1CCOC2(COCCN(c3ncccn3)C2)C1` (stereo unspecified), the “Percent Effect” value is -6.11%. Then `Cc1nc(N(C)C)nc(-c2cccc(-c3ccn(CCCF)n3)c2)c1C`, with 99.28%; and `CCc1nccn1CCCNC(=O)c1cnn(-c2ccccc2OC)c1`, with 86.43%; and `Cc1cc(C(=O)N2CCC3(CCCN(CC4CC4)C3=O)C2)c(C)n1C` (stereo unspecified), with -3.042%. In the case of `Cc1noc(C)c1CNC(C)c1ccc(S(=O)(=O)N(C)C)cc1` (stereo unspecified), the “Percent Effect” value was -12.9%. Take `CN(Cc1ncc(-c2ccccc2)o1)CC1CCCN1c1cccnn1` (stereo unspecified): the “Percent Effect” value is listed as 1.26%. With `O=C(NCCCc1cccs1)N1CCCCC1CCO` (stereo unspecified), the “Percent Effect” value is given as -11.71%.

Regarding `Cc1cnc(N2C[C@H]3CCCC(N(C)Cc4ccccn4)[C@H]3C2)nc1.O=C(O)C(F)(F)F` (stereo partly specified), the “Percent Effect” value is reported as -11.38%. Then `CNC(=O)[C@@H]1[C@H]2CN(Cc3ccccn3)CCN2C[C@H]1c1ccccc1`, with 121%; and `O=C(Cc1ccccc1)N1CC[C@@H]2CNS(=O)(=O)[C@@H]2CC1`, with -4.028%. Then `COCCn1nc(C(=O)N(C)Cc2ccc3ccccc3c2)ccc1=O`, with 98.47%; and `CCC(CC)NC(=O)Cn1cc(C(N)=O)c(-c2ccccc2)n1`, with -10.51%. On to `CC(NC(=O)CCCOc1ccccc1)c1nnc2n1CCCCC2` (stereo unspecified), for which the “Percent Effect” value is -1.101%. Then `CN1CCCC1c1ccnc(-c2ccccn2)n1` (stereo unspecified), with 114%; and `Cc1cc(CN2C[C@H](N3CCOCC3)[C@@H]3OCCC[C@@H]32)oc1C.O=C(O)C(F)(F)F.O=C(O)C(F)(F)F`, with -6.636%; and `Cc1cc(C(=O)N2CCC(CCn3cccn3)CC2)c(C)o1`, with -7.806%. Then `c1ccc2oc(N3CCn4c(nnc4C4CC4)C3)nc2c1`, with -3.429%; and `O=C(O)C(F)(F)F.O=C(c1ccco1)N1C[C@@H]2OCCN(c3ncccn3)[C@@H]2C1`, with 113.8%; and `Cc1cccc(COCC2c3nnn(C)c3CCN2Cc2ccoc2)n1.O=C(O)C(F)(F)F.O=C(O)C(F)(F)F` (stereo unspecified), with -0.8413%.

With `Cn1ccc(NC(=O)CN2C[C@H]3CC[C@@H]2CN(Cc2ccccn2)C3)n1`, the “Percent Effect” value was -23.26%.

As to `Cc1cc2ccccc2n1CCC(=O)N1CCN(C)CC1C(N)=O` (stereo unspecified), the “Percent Effect” value amounted to 104.9%.

On to `CC1N(CC2CC2)C(=O)COC12CCN(C(=O)c1ccno1)CC2` (stereo unspecified), for which the “Percent Effect” value came out at -9.759%. As to `CCN1CCCC1CNCc1cc2cc(C)c(C)cc2[nH]c1=O` (stereo unspecified), the “Percent Effect” value stood at 108.5%. Regarding `O[C@H]1[C@H](n2cc(-c3cccnc3)nn2)c2ccccc2C12CCNCC2`, the “Percent Effect” value is on record as 12.4%. Then `N#Cc1ccnc(N2CCN(CC(O)c3ccc(F)c(F)c3)CC2)c1` (stereo unspecified), with -18.53%; and `O=C(c1cc[nH]n1)N1CCN(C(c2ccccc2)C(F)(F)F)CC1` (stereo unspecified), with 48.39%; and `CCn1cc(CN2CCC(CNC(C)=O)CC2)cc1C#N`, with 3.567%.

Turning to `CC(C)c1nc(S(=O)(=O)N(C)c2cc(F)ccc2F)c[nH]1`, the “Percent Effect” value is listed as 7.665%.

Regarding `COCCN1CCC(CN(C)c2nc3c(s2)c(C)nn3C)CC1`, the “Percent Effect” value was 20.85%. Then `COc1cccc(-c2n[nH]cc2C(=O)NC(C)CC(=O)O)c1` (stereo unspecified), with -19.78%. Then `O=C(c1ccc(-n2cccn2)nc1)N1CCC(c2ccn[nH]2)C1` (stereo unspecified), with 151%. Then `O=C(O)c1cc2n(n1)CCCN(C(=O)CCc1c[nH]c3ccccc13)C2`, with -8.48%. Turning to `CCc1nnc(CN2CCN(C(C)=O)CC2)o1`, the “Percent Effect” value is recorded as -9.857%. Regarding `CCS(=O)(=O)N1CCCC2(COCCN(c3nncs3)C2)C1` (stereo unspecified), the “Percent Effect” value is given as -5.345%.

Consider `Cc1ccc2c(c1)c(CNC(=O)C1CCN(CC(N)=O)CC1)nn2C`, for which the “Percent Effect” value is 11.07%. Then `CCc1ocnc1C(=O)N1CCOC(c2nc(C(C)C)n[nH]2)C1` (stereo unspecified), with 114.1%; and `Cc1cc(C)c2nc(CNC3CCNC3=O)cc(O)c2c1` (stereo unspecified), with -8.98%. Then `O=C(Nc1ccc(CC(=O)N2CCCC2)cc1)NC1CC1`, with 116.7%; and `CC(C)N(C)C(=O)C1=NOC2(CCN(C(=O)NCc3cccnc3)C2)C1` (stereo unspecified), with -9.701%. Then `FC(F)(F)CCc1ccnc(NC2CCOC2)n1` (stereo unspecified), with 0.7283%; and `O=C(Cn1cccc2oc(=O)nc1-2)NCC1Cc2ccccc2O1` (stereo unspecified), with -3.762%.

Take `COc1ncc(NS(=O)(=O)c2ccc(F)cc2F)cn1`: the “Percent Effect” value is given as 7.047%. Then `COc1cc(C2(C(=O)N3CCN(CC(C)(C)O)CC3)CC2)ccc1C`, with -9.844%; and `O=C(CN1CCCCCC1)NCCSc1cnn[nH]1`, with -5.638%. Then `CS(=O)(=O)c1ccc(O[C@H]2COCCN(Cc3ccncc3)C2)cc1`, with 8.188%; and `CO[C@H]1CN(c2ccccc2)S(=O)(=O)[C@@]12CCN(Cc1ccccc1)C2`, with 88.28%. Then `Cc1cnc(C2CCCN(C(=O)c3c[nH]c(=O)[nH]c3=O)C2)s1` (stereo unspecified), with 107.7%; and `CN(CC1CCC1)C(=O)c1ccc(-c2nc(C3CC3)n[nH]2)cc1`, with 0.7414%; and `CCc1cc(=O)[nH]c(NC2CCN(S(=O)(=O)c3ccccc3)CC2)n1`, with 74.59%. As for `CC(=O)N1CCCC1c1nc(N(C)C)ncc1-c1ccccc1` (stereo unspecified), the “Percent Effect” value was 120.4%. `Cc1cc(CN2CCC(CNC(=O)c3ccc(C#N)cc3)C2)[nH]n1` (stereo unspecified): the “Percent Effect” value is recorded as -6.827%. Then `COc1ccc(NC(=O)CCC(C)C)c(N2CCN(C(C)=O)CC2)n1`, with -1.669%. Then `CCN(C)CC1CCN(C(=O)Nc2ccc(C)cc2)C1` (stereo unspecified), with -10.96%; and `COCCOc1ncccc1CNCc1c(C)nn(C)c1N(C)C`, with 5.631%. As for `Cn1c(C2CC2)nc2c1CCN(CCc1ccccn1)C2`, the “Percent Effect” value is -2.558%.

For `CN(C)c1ccc(-c2cc(=O)n3c(n2)CCCCC3)cc1`, the “Percent Effect” value amounted to 163.6%. Then `CC(C)N(C)C(=O)Cn1ncc(N(C)CCc2ccccc2)cc1=O`, with -17.71%. Then `COc1cccc(-n2ccc3nc(N4CCCC4)ncc3c2=O)c1`, with -5.391%; and `O=S(=O)(CCSc1nccn1C1CC1)c1ccccc1`, with 2.896%. Turning to `O=C(Cc1ccc2c(c1)CCC2)NCCNc1ncccn1`, the “Percent Effect” value is recorded as 11.75%.

With `NC(=O)C1CCN(C(C(=O)O)c2ccc(Cl)c(C(F)(F)F)c2)CC1` (stereo unspecified), the “Percent Effect” value is on record as -1.554%. Then `CN1CCCN(c2nccc(-c3c[nH]c4ccc(Br)cc34)n2)CC1`, with 88.95%; and `NC(=O)CN1CCCN(C(=O)c2ccn(-c3ccccc3)n2)CC1`, with -8.836%. Then `CN1CCN(C2CCN(Cc3nc(-c4ccoc4)no3)CC2)C1=O`, with 101.9%. Regarding `CC1=Nc2c(c(=O)[nH]n2C2CCCC2)C(c2cccc(O)c2)S1` (stereo unspecified), the “Percent Effect” value was 4.051%. Then `NS(=O)(=O)c1ccc(CC(=O)N2CCCC(n3cccn3)C2)cc1` (stereo unspecified), with -6.435%. For `Cc1ccsc1CN(CCN(C)C)C(=O)c1ccccc1C#N`, the “Percent Effect” value amounted to -7.458%. Then `O=C(O)c1cncc(Cc2ccccc2F)c1`, with 172.6%. Then `Cc1cnn(CC2CCCN2Cc2coc(-c3cccs3)n2)c1` (stereo unspecified), with -13.53%.

On to `CCOC(=O)c1coc(N2CCC(N3CCC(O)CC3)CC2)n1`, for which the “Percent Effect” value is reported as -0.9238%. Then `COCCN1CCC2(CC1)CC(Nc1ccc(C)nn1)CO2.O=C(O)C(F)(F)F` (stereo unspecified), with -23.59%. Then `CCc1n[nH]c(C2CN(C(=O)c3ccnc(C4CC4)n3)CCO2)n1` (stereo unspecified), with 101.3%; and `c1cc(CN2CCC(Cc3noc(C4CC4)n3)CC2)c2c(c1)OCO2`, with 85.87%. With `CN(C)Cc1ccnc(C2CCCN2Cc2cc[nH]n2)n1` (stereo unspecified), the “Percent Effect” value is -4.978%. Then `COc1cc(N(C)Cc2cc(C(C)(C)C)n[nH]2)ncn1`, with -14.87%.

For `O=S1(=O)N=C(SCc2ccc(Cl)cc2)Nc2ccc(F)cc21`, the “Percent Effect” value was found to be 26.5%. Then `COCCN1CCC(C(=O)N(C)Cc2cccc(Cl)c2)C1` (stereo unspecified), with -62.62%. Then `CC(NC(=O)Cn1ccnc1)c1ccc(OCC2CC2)c(F)c1` (stereo unspecified), with 47.59%; and `Cc1noc([C@@]23CCO[C@@H]2CCN(C(=O)CCC(C)C)C3)n1`, with 4.63%. With `CN(C)c1nc2c(c(N3CCC(O)CC3)n1)CN(CC1CCOC1)CC2` (stereo unspecified), the “Percent Effect” value is listed as 9.412%.

In the case of `Cc1cc(=O)n(C)cc1NC(=O)Cc1cccc(Cl)c1`, the “Percent Effect” value was 5.962%. Then `CCOC(=O)C1CN(CC2CC2)Cc2ncn(CC)c21.O=C(O)C(F)(F)F` (stereo unspecified), with 1.772%; and `C[C@@H]1CN(C(=O)CCN2CCCC2)CC[C@@]1(O)C1CCOCC1`, with 18.72%. Then `O=C(C1=CC2(CCN(CCO)CC2)c2ccccc21)N1CCCC1.O=C(O)C(F)(F)F`, with -8.81%; and `CC(C)N1CCCC1c1csc(N)n1` (stereo unspecified), with 125.7%; and `O=C(NCc1ccoc1)Nc1ccc(CN2CCOC2=O)cc1`, with -1.544%. Then `COCCOC1CCN(C(C(=O)O)c2c(Cl)cccc2OC)CC1` (stereo unspecified), with 87.97%; and `CCN(Cc1cccc(F)c1)c1ccc2nnnn2n1`, with 20.24%.

As for `CCCN1C[C@H]2CC[C@@H]1CN(c1nnc(C(C)C)s1)C2`, the “Percent Effect” value was found to be 100.1%.

The record behind these values is ChEMBL document CHEMBL3988442, “University of Dundee, Small-Polar-MMV Screening Library” (2021).
